SARS PLP yeast = qHTS of Yeast-based Assay for SARS-CoV PLP; S. cerevisiae expressing SARS-CoV PLpro, growth rescue; Potency, µM (top dose mostly 32.9 µM), usual class: activators; actives 0.19% (n = 330,000); AID 485353, 2010; calls by dose curve; also: nearly all actives have a fitted effect of over 55% in size
Shiga toxin inh = A qHTS for Small Molecule Inhibitors of Shiga Toxin | Vero cells, Shiga toxin protein synthesis inhibition reporter | AID 2315, 2010 | actives 9.2% (n = 290,000) | inhibition, % at 38.7 µM; in the data active = inhibition mostly above about 28%, no sharp cut-off; inactive = mostly below about 43%
Pf growth 48h = Primary qHTS for delayed death inhibitors of the malarial parasite plastid, 48 hour incubation; P. falciparum luciferase growth in erythrocytes, 48 h; Potency, µM (top dose mostly 28.7 µM), hits mostly inhibitors; actives 5.9% (n = 310,000)
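In quantitative HTS format, infected erythrocytes bearing luciferase-reporter parasites were treated for a single generation at 37 C. Luminescence after adding detection reagent served as the growth measure.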
CHX counter = Cycloheximide Counterscreen for Small Molecule Inhibitors of Shiga Toxin; cell reporter, cycloheximide protein synthesis inhibition counterscreen; max response, %; actives 12% (n = 300,000); AID 2314, 2010; in the data active = max response mostly above about 13%, no sharp cut-off; inactive = mostly below about 14%; also: read at 38.3 µM for the half of the compounds with a filed dose
Pf growth 96h = Primary qHTS for delayed death inhibitors of the malarial parasite plastid, 96 hour incubation | P. falciparum luciferase reporter growth, 96 h | Potency, µM (doses to about 28.7 µM), actives largely listed as inhibitors | actives 6.9% (n = 320,000)
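P. falciparum expressing integrated firefly luciferase grown in erythrocytes (2% hematocrit, 0.05% parasitemia final) with compounds for 96 hours at 37 C, 5% CO2. Growth inhibition read as loss of luminescence after adding luciferase detection reagent.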
AMA1-RON2 inh = qHTS for Inhibitors of AMA1-RON; Towards Development of Antimalarial Drug Lead: Primary Screen | Plasmodium falciparum AMA1 (3D7) - RON2 peptide interaction | actives 0.2% (n = 360,000) | AlphaScreen AMA1-biotinylated RON2 peptide binding | Potency, µM (top dose mostly 58.2 µM), hits mostly inhibitors; also: nearly all actives have a fitted effect of over 45% in size
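AMA1 (3D7) with his tag at 25 nM final met compounds first, then biotinylated RON2 peptide at 25 nM; detection used donor plus acceptor beads, 10 µg/mL apiece, read by AlphaScreen after 30 min at room temperature.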
Hits are given with their value; i = inactive; ? = inconclusive; nt = no result shown; [ ] = dose if it differs, or a comment. In the library only some 19% were active in any assay of this set; here they are far more common. Unless noted, calls follow the shape of the dose curve; as a rule, active = well fitted curve in the direction sought with a large enough effect; inconclusive = small, poorly fitted or top-dose-only effect, or another doubt; inactive = no such curve, though single readings can be large; an effect the other way counts as inactive or inconclusive.

SMILES	SARS PLP yeast	Shiga toxin inh	Pf growth 48h	CHX counter	Pf growth 96h	AMA1-RON2 inh
Cc1ccc(C(=O)CNc2nc3c(c(=O)[nH]c(=O)n3C)n2Cc2ccccc2)cc1	i	i	13µM	i	9.3µM	i
COc1ccccc1/C=C1\SC(=S)N(CC(=O)NC2CCS(=O)(=O)C2)C1=O (stereo not given)	i	i	i	i	?	i
C(=N\Nc1nc2ccccc2s1)/c1ccc2c(c1)OCO2	i	89.9	i	71.9	?	i
O=C1CC(Cc2ccccc2)C(=O)N1c1ncccn1 (stereo not given)	i	103.2	i	53.0	?	i
C/C(=N\NC(=O)c1ccc(OC2CCCC2)cc1)c1ccc(O)cc1	?	i	?	i	13µM	i
CC(=O)N(Cc1ccccc1C)c1cccc(C)c1C	i	i	?	i	?	i
O=C(CSc1nc2ccccc2c(=O)[nH]1)c1cccs1	i	i	i	i	?	i
CCOC(=O)C1CCCN(Cc2cc(=O)oc3cc(C)c(C(C)C)cc23)C1 (stereo not given)	i	i	i	i	i	i
N#Cc1ccc(C23CC4(C2)[C@H](CN(CC2CCCCC2)[C@@H]4c2ccccc2)C3c2ccc(C(F)(F)F)cc2)cc1 (stereo not given in full)	i	i	10µM	i	?	nt
CCCCN1C(=O)/C(=C/C=C2\Oc3ccccc3N2CC)SC1=S	i	i	i	i	i	i
O=C(NCc1ccccc1C(F)(F)F)c1cccc2c1C(=O)c1ccc(N3CCCCC3)cc1S2(=O)=O	i	nt	nt	nt	nt	i
CC(=O)Nc1ccc(NC(=O)c2cc(S(=O)(=O)N3CCCCC3)ccc2N2CCOCC2)cc1	nt	nt	nt	nt	nt	i[11.6 µM]
O=S(=O)(c1ccc(Cl)cc1)N1CCCc2ccccc21	i	nt	i	i	i	i
Cc1occc1C(=O)NN=C1C2CC3CC(C2)CC1C3	i	30	i	28	i	i
Cc1ccc(S(=O)(=O)N2CCN(c3ccnc4cc(Cl)ccc34)CC2)cc1	i	i	10µM	i	?	i
O=C(Nc1ccc(OC(F)(F)F)cc1)c1[nH]ncc1[N+](=O)[O-]	i	78	i	43	?	i
Cc1nc(-c2cccc(NS(=O)(=O)c3ccc4ccccc4c3)c2)cs1	i	i	i	i	?	i
Cn1cccc1C(=O)NC(=O)COC(=O)c1ccccc1O	i	i	i	16.8	nt	i
COc1ccc(CCNC(=O)COC(=O)c2ccc(N3CCCC3=O)cc2)cc1OC	i	i	i	i	i	i
O=C(NCc1ccco1)C1CCN(C(=O)Cc2ccccc2)CC1	i	i	i	i	nt	i
Cc1ccc(Nc2nc3ccccc3[nH]2)nc1	i	53	3.3µM	26	?	?
O=C(NC1=NCCS1)c1ccc(-c2ccc(Cl)cc2)o1	i	77.1	nt	55.9	?	i
C=CCn1c(-c2cc(-c3ccc(C)cc3)nc3ccccc23)n[nH]c1=S	i	i	16.5µM	i	?	i
CCCCN(C(=O)C1CCN(C(=O)c2ccccc2C)CC1)c1c(N)n(CC(C)C)c(=O)[nH]c1=O	nt	nt	nt	nt	nt	i
COc1cccc(CC(=O)N2CCCC(CO)(Cc3ccc(F)cc3F)C2)c1 (stereo not given)	i	i	i	i	8.28µM	i
SMILES	SARS PLP yeast	Shiga toxin inh	Pf growth 48h	CHX counter	Pf growth 96h	AMA1-RON2 inh
C[n+]1c2n(c3ccccc31)N=C(c1ccccc1)CS2	i	i	2.08µM	i	?	i
CC[C@H](C)[C@H](NC(=O)[C@H](CCCNC(=N)N)NC(=O)[C@@H](NC(=O)[C@H](CCCNC(=N)N)NC(=O)[C@H](CCCCN)NC(=O)[C@H](CCCNC(=N)N)NC(=O)[C@@H](NC(=O)[C@H](CC(N)=O)NC(=O)[C@@H](N)CS)[C@@H](C)O)[C@@H](C)CC)C(=O)N[C@@H](CCC(N)=O)C(=O)N[C@@H](CCCNC(=N)N)C(=O)NCC(=O)N1CCC[C@H]1C(=O)NCC(=O)N[C@@H](CCCNC(=N)N)C(=O)N[C@@H](C)C(=O)N[C@@H](Cc1ccccc1)C(=O)N[C@H](C(=O)N[C@H](C(=O)N[C@H](C(=O)NCC(=O)N[C@@H](CCCCN)C(=O)O)[C@@H](C)CC)[C@@H](C)O)C(C)C	nt	i	nt	i	nt	nt
CN(C)/C=C/C(=O)c1cnc(-c2ccc(Cl)cc2)s1	i	96.5	i	51.1	i	i
O=C(CSc1nc2ccccc2[nH]1)NCc1ccc(F)cc1	i	i	?	i	i	i
N#Cc1ccccc1OCC(=O)Nc1cccc(S(=O)(=O)N2CCCCCC2)c1	i	nt	13.1µM	nt	?	i
COc1ccc(CN2CCN(CCc3ccccc3)C(CCO)C2)cc1Cn1cncn1 (stereo not given)	i	i	5.2µM	i	?	i
COc1cccc(N2CCN(c3ncnc4c3[nH]c3ccc(F)cc34)CC2C)c1 (stereo not given)	i	i	?	i	i	i

Compound activity from PubChem BioAssay.
